These results are taken from PubChem BioAssay.

Experiment [1] can be described thus: E. coli DRC41 culture turbidity changes, primary screen, E. coli filamentation inducer project, strain DRC41, OD650, 48 h (AID 1152).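 Also: E. coli MC1000 strain DRC41 lacking acrAB efflux pump and sulA.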 The note with it: E. coli DRC41 (acrAB sulA), higher = more signal, called active from +8 up or from −8 down.
Experiment [2] in a line: small-molecule binders of probe aLefty1, primary screen, biochemical, small-molecule microarray, 635/667 nm fluorescence (AID 1153).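 Also: score merges spot fluorescence with signal-to-noise ratio from the scanned slide images.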 The note with it: higher = more signal.
Experiment [3] in a line: PSAC antagonists in infected red cells, primary screen, cell-based, P. falciparum Indochina, OD700, 1 h (AID 1154). The note with it: P. falciparum Indochina infected RBC osmotic lysis, higher = more signal, called active from +8 up or from −8 down.
Experiment [4] in a line: PSAC antagonists in infected red cells, primary screen, cell-based, P. falciparum Indochina, OD700, 2 h (AID 1155).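 Also: lysis reports solute entry through the parasite surface anion channel PSAC; channel blockers reduce lysis of infected cells.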 The note with it: P. falciparum Indochina infected erythrocytes, osmotic lysis OD700; higher = more signal, called active from +8 up or from −8 down.
Experiment [5] is described as follows: osmotic lysis modulators in infected erythrocytes, primary screen, PSAC antagonist project, cell-based, P. falciparum Indochina, OD700, 3 h (AID 1156). Particulars: higher = more signal, called active from +8 up or from −8 down.
Experiment [6] is described as follows: PSAC antagonists in infected red cells, primary screen, cell-based, P. falciparum Indochina, OD700, 18 h (AID 1157). Particulars: P. falciparum Indochina infected erythrocytes, osmotic lysis OD700, 18 h; higher = more signal, called active from +8 up or from −8 down.
The nature of experiment [7]: modulators of S6 phosphorylation in cells, primary screen, cell-based, A549, cytoblot, luminescence, serum-stimulated (AID 1158).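 Also: serum-stimulated A549 lung adenocarcinoma cells; signal is phosphorylated S6 detected by cytoblot immunostaining with HRP secondary.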 The note with it: A549 phospho-S6 cytoblot, 5 h, higher = more signal.
Experiment [8] has as its target NADPH oxidase 2 (Homo sapiens) (UniProt P04839). The experiment in a line: NOX2-dependent H2O2 signal modulators, primary screen, NOX inhibitor project, cell-based, HEK293-NOX2, PMA-stimulated, Amplex Red fluorescence (AID 1159). Also: test concentration not given here. The note with it: 45 min, higher = more signal, called active from +8 up or from −8 down.
In experiment [9] the target is NADPH oxidase 4 (Homo sapiens) (UniProt Q9NPH5). The experiment in a line: NOX4-dependent H2O2 signal modulators, primary screen, NOX inhibitor project, cell-based, HEK293-NOX4, tetracycline-induced, Amplex Red fluorescence (AID 1160). Particulars: 45 min, higher = more signal, called active from +8 up or from −8 down.
Chain of NADPH oxidase 4 (Homo sapiens) (Q9NPH5 whole entry, looked up): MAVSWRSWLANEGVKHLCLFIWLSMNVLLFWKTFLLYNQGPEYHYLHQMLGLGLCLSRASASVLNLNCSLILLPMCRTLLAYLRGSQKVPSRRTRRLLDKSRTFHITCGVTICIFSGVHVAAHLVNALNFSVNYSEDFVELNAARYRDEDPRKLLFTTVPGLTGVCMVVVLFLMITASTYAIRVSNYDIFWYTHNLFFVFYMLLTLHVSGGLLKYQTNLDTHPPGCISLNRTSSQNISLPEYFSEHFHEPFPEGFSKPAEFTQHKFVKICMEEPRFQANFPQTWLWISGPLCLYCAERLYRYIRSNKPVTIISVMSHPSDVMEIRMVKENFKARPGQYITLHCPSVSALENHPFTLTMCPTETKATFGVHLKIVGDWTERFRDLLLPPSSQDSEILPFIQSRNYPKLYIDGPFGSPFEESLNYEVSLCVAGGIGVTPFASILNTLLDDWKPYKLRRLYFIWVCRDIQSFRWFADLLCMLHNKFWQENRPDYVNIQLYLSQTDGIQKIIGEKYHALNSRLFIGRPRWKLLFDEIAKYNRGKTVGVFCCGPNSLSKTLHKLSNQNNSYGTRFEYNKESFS
In experiment [10] the target is NADPH oxidase 5 (Homo sapiens) (UniProt Q96PH1). Nature of the experiment: NOX5-dependent H2O2 signal modulators, primary screen, NOX inhibitor project, cell-based, HEK293-NOX5, Amplex Red fluorescence (AID 1161). The note with it: HEK293-NOX5, ionomycin, 45 min, higher = more signal.
Chain of NADPH oxidase 5 (Homo sapiens) (Q96PH1 whole entry, looked up): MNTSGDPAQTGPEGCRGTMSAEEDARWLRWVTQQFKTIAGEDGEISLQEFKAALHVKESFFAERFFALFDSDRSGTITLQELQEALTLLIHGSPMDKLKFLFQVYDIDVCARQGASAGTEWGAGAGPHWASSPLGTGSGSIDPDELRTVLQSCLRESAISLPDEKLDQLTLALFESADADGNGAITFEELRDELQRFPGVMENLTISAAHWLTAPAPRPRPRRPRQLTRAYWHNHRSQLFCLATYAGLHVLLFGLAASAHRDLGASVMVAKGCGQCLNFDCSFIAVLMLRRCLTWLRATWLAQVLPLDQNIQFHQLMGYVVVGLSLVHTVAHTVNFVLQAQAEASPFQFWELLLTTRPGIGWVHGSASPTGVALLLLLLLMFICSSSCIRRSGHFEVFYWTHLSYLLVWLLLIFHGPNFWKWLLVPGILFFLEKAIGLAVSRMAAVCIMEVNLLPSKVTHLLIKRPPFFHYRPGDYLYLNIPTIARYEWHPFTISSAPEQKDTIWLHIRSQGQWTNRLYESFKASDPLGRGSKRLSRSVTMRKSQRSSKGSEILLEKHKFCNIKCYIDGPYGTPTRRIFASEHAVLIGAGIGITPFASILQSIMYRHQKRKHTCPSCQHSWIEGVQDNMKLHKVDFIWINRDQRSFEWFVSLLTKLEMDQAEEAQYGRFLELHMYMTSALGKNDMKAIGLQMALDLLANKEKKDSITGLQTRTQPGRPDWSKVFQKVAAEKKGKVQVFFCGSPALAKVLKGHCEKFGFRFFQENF

Activity calls are given as the source filed them.

Chain of NADPH oxidase 2 (Homo sapiens) (P04839 whole entry, looked up): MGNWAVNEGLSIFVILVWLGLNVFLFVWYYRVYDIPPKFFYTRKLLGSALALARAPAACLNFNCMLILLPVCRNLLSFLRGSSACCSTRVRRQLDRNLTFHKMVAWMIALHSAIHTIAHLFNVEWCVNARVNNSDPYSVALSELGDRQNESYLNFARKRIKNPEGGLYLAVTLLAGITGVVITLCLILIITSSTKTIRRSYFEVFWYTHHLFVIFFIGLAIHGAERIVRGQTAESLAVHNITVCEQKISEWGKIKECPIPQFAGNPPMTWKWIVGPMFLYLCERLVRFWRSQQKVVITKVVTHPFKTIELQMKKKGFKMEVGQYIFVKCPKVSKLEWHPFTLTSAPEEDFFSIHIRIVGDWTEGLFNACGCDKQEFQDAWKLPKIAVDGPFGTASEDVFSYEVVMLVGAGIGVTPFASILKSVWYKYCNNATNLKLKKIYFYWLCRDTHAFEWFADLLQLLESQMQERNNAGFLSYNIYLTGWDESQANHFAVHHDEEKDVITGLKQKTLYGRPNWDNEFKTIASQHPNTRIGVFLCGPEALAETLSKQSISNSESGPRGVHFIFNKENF

For the compound `O=C1OCCC=C[C@H]2OC34C=CCN(c5ccc(Cl)cc5)C(=O)[C@H]3N(CCCCCO)C(=O)[C@@H]4C12` (stereo not given in full), the z-score in [1] is 1.81 (inactive); in [3], 2.21 (inactive); in [4], 0.355 (inactive); in experiment [5], 1.63 (inactive); in [6], 0.795 (inactive); in [7] it was 0.0411. Also, the z-score is 1.69 (inactive) in [8], 0.747 (inactive) in experiment [9] and 2.35 in experiment [10]. In experiment [2], the composite z-score amounted to 0.211.

Turning to `C#CCNC(=O)[C@H](Cc1ccccc1)NC(=O)[C@@H](N=[N+]=[N-])C(C)C`, the z-score is 0.367 (inactive) in experiment [1]; 0.0059 (inactive) in experiment [3]; 0.705 (inactive) in experiment [4]; 0.0901 (inactive) in experiment [5]; 0.405 (inactive) in experiment [6]; -0.52 in [7]. In addition, the results for the z-score in experiment [8], in experiment [9] and in experiment [10] were 0.291 (inactive), -0.18 (inactive) and 0.323, respectively. In experiment [2], this compound came in with a composite z-score of -0.145.

As for `CC1CC/C=C\[C@H]2OC34C=CCN(CCN5CCOCC5)C(=O)[C@H]3N(CCO)C(=O)[C@@H]4C2C(=O)O1` (stereo not given in full), the z-score was 0.413 (inactive) in experiment [1]; 3.04 (inactive) in [3]; 0.397 (inactive) in experiment [4]; -0.174 (inactive) in [5]; 0.38 (inactive) in experiment [6]; -0.0354 in experiment [7]. Further, the results for the z-score in [8], in [9] and in [10] were 0.994 (inactive), 0.221 (inactive) and 2.07, respectively. Also, the composite z-score in experiment [2] turned out to be 0.213.

As for `CN1C2C=C(CCCO)C(C3C(=O)N(C(N)=O)C(=O)C32)C1c1cccs1` (stereo not given), the z-score in experiment [1] was -0.214 (inactive); in [3], 1.12 (inactive); in [4], 0.273 (inactive); in experiment [5] it was 0.13 (inactive); in experiment [6], 0.431 (inactive); in experiment [7], -0.633. For the same compound, the values for the z-score in [8], in experiment [9] and in experiment [10] were 0.824 (inactive), -0.845 (inactive) and 0.259, respectively. This compound yielded a composite z-score in experiment [2] of -0.101.

Take `CCOC(=O)C[C@H]1[C@H](OC(=O)Cc2ccc3c(c2)OCO3)[C@@H](NC(=O)Cc2ccc(OC)cc2)c2cc(OCCCO)ccc2N1C(=O)c1ccccc1`: the z-score is 1.53 (inactive) in experiment [1]; 1.8 (inactive) in [3]; 0.263 (inactive) in experiment [4]; -0.729 (inactive) in experiment [5]; -0.33 (inactive) in experiment [6]; -0.295 in experiment [7]. The z-score in experiment [8] is -1.25 (inactive); in experiment [9] it was 0.689 (inactive); in [10], 0.267. In experiment [2], this compound returned a composite z-score of 0.0903.

As to `C=CC[C@]1(C(=O)N(C)C)N=C(c2ccc(OCCCO)cc2)O[C@H]1c1ccccc1N=[N+]=[N-]`, the z-score was 0.355 (inactive) in experiment [1]; 30.8 (active) in experiment [3]; 28.4 (active) in experiment [4]; 2.88 (inactive) in [5]; 7.33 (inactive) in experiment [6]; -0.219 in [7]. Further, the z-score in experiment [8] was -1.06 (inactive); in experiment [9], 1.52 (inactive); in experiment [10] it was 0.668. Moreover, the composite z-score in experiment [2] came to 0.313.

As for `C=C(C(=O)CC[C@H](OC(C)=O)c1cccc(OCCO)c1)C(C)C`, the z-score in [1] is 0.667 (inactive); in [3], 2.12 (inactive); in [4], -1.94 (inactive); in [5], 1.7 (inactive); in [6], -1.7 (inactive); in experiment [7], 0.617. Further, the figures for the z-score in experiment [8], in experiment [9] and in [10] were -1.48 (inactive), -0.481 (inactive) and -1.61, respectively. The composite z-score in experiment [2] was -0.283.

For the compound `O=C1NCC(=O)N2[C@@H]1C[C@@H](C(=O)O)[C@H]2c1ccc(O)cc1`, the z-score in experiment [1] was 0.533 (inactive); in experiment [3] it was 2.73 (inactive); in experiment [4], 0.328 (inactive); in experiment [5], -3.02 (inactive); in experiment [6] it was -0.0173 (inactive); in [7], -0.174. The z-score in experiment [8] was -1.92 (inactive); in experiment [9], -0.822 (inactive); in [10], -1.29. In [2], this compound came in with a composite z-score of 0.138.

With `O=C(O)[C@H]1C[C@H]2C(=O)N3CCC[C@H]3C(=O)N2[C@H]1c1cccc(OCCO)c1`, the z-score was 0.71 (inactive) in [1]; 6.65 (inactive) in [3]; 1.08 (inactive) in experiment [4]; -1.69 (inactive) in [5]; 0.619 (inactive) in experiment [6]; 0.557 in experiment [7]. Besides, the figures for the z-score in experiment [8], in experiment [9] and in experiment [10] were -0.117 (inactive), -0.0548 (inactive) and 1.24, respectively. The compound also yielded a composite z-score in experiment [2] of -0.017.

As for `O=C(NC1CC1)[C@@H]1c2ccccc2C(=O)N(Cc2ccccc2)[C@H]1c1ccc(CO)cc1`, the z-score in experiment [1] was 0.651 (inactive); in [3], 2.58 (inactive); in experiment [4], 0.258 (inactive); in experiment [5], 1.38 (inactive); in [6], 0.0604 (inactive); in [7], 0.666. Also, the z-score in [8] is -0.962 (inactive); in [9] it was 0.623 (inactive); in [10], -1.52. This compound had a composite z-score in experiment [2] of 0.0191.

`CCOc1cc(C(O)C2C=CC3C(=O)N(C)C(=O)C3N2N2CCCCC2)ccc1O` (stereo not given): the z-score was -0.794 (inactive) in experiment [1]; 1.5 (inactive) in [3]; 1.66 (inactive) in experiment [4]; 0.0675 (inactive) in experiment [5]; 1.12 (inactive) in experiment [6]; -0.599 in [7]. Further, the z-score in experiment [8] was -1.96 (inactive); in [9], -3.83 (inactive); in [10], -3.11. For the same compound, the composite z-score in [2] worked out at 0.267.
